Screening data from PubChem BioAssay.
GLS inhibitor: glutaminase GLS (human) inhibition; 410,000 tested, 0.21% active; Potency, µM (titrated, usually from 45.5 µM), usual class: inhibitors; GLS enzymatic activity, qHTS titration
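Human kidney-isoform GLS in 45 mM KH2PO4 pH 8.2, 0.02% Tween-20, with compound, started with 1mM L-Glutamine (added stock). Glutamate oxidase/HRP/Amplex red coupled fluorescence read at start and after 30 min at RT.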
VDR inhibitor: vitamin D3 receptor (human) inhibition | AID 504847 | Potency, µM, hits mostly inhibitors | 400,000 tested, 0.93% active | VDR-SRC2-3 peptide fluorescence polarization, 2 h
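VDR–SRC2-3 interaction, FP format. Cmpds 23 nl via pintool, brief spin, 2 h ambient incubation.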
PLK1 PBD inh: PLK1 (human) polo-box domain binding inhibition; Plk1 PBD binding of FITC phosphopeptide, fluorescence polarization; P53350; AID 720504; 360,000 tested, 2.8% active; Potency, µM, actives largely listed as inhibitors; further: series mostly up to about 57 µM; nearly all actives have a fitted effect of over 65% in size
PKM2 act: PKM2 (human) enzyme activation; purified PKM2, Kinase-Glo ATP luminescence, activation; response scale: 0% is enzyme alone, no compound; AID 1631; P14618; 260,000 tested, 0.34% active; Potency, µM (highest dose often 57.5 µM), actives largely listed as activators; further: nearly all actives have a fitted effect of over 55% in size
Target sequence (P14618 whole entry, looked up): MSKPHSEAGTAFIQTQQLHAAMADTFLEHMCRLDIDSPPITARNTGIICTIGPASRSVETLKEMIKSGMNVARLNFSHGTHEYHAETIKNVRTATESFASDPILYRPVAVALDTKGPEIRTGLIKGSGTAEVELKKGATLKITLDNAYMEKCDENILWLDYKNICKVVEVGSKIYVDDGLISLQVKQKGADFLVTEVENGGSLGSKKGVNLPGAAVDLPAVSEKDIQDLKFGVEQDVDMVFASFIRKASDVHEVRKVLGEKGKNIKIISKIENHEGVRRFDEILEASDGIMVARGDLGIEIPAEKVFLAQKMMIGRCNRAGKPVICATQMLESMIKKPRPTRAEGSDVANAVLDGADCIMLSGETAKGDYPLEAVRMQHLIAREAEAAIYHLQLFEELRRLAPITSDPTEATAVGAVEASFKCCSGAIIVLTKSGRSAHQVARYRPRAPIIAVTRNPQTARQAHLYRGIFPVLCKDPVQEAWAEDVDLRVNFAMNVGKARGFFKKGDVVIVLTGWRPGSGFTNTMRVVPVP
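ATP formation by purified human PK-M2, quantified via coupled luciferase luminescence after 1 h at room temperature with 0.1 mM ADP and 0.5 mM PEP final.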
GCN5L2 inh: inhibitors of human GCN5L2 histone acetyltransferase; Q92830; GCN5L2 HAT assay, ThioGlo1 CoA-SH fluorescence; Potency, µM (doses to about 58.9 µM), usual class: inhibitors; 390,000 tested, 0.21% active; AID 504327
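ThioGlo1-coupled HAT assay: 20nM GCN5L2, 70uM acetyl-CoA, 75uM H3(1-25) peptide, pH 7.5. Fluorescence read at 340/540nm at start and after 20 min at room temperature.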
Mito fusion yeast: blocks mitochondrial division or promotes mitochondrial fusion; S. cerevisiae fusion-defective mutant growth rescue, CellTiterGlo 48 h; Potency, µM (highest dose often 46.1 µM), hits mostly activators; 320,000 tested, 0.23% active; AID 485298; further: nearly all actives have a fitted effect of over 45% in size
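Compounds are tested for their ability to restore growth of mitochondrial fusion-defective yeast strains at non-permissive 37C in YPEG medium over 48 hours. Viability is quantified by luciferase luminescence.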
USP1-UAF1 confirm: blocks human USP1/UAF1 cleavage of Ub-Rhodamine; shares compounds with VDR inhibitor; Ub-Rhodamine cleavage, fluorescence kinetic read; Potency, µM (titrated, usually from 56.8 µM), actives largely listed as inhibitors; 50 tested, 50% active; AID 540327
VDR inh confirm: confirmation of human vitamin D receptor inhibitors; shares compounds with VDR inhibitor; VDR-coactivator inhibition assay, qHTS confirmation; Potency, µM, hits mostly inhibitors; 840 tested, 89% active
VDR FP fluor: blocks human VDR-coactivator binding in fluorescein assay. shares compounds with VDR inhibitor. VDR-coactivator binding, fluorescein fluorescence polarization. Potency, µM (highest dose often 57.1 µM), usual class: inhibitors. 840 tested, 48% active. AID 602200
VDR bla reporter: confirmation of human vitamin D receptor inhibitors in reporter cells | Potency, µM (series often up to 46.1 µM), hits mostly inhibitors | shares compounds with VDR inhibitor | AID 602202 | VDR beta-lactamase reporter cells, FRET ratio; cells co-treated with VDR agonist LG190178 | 840 tested, 23% active
VDR cytotox: cell toxicity, VDR inhibitor hit counter-screen. shares compounds with VDR inhibitor. cytotoxicity counter-screen, cell viability, qHTS. Potency, µM (series often up to 48.3 µM), actives largely listed as cytotoxic. 840 tested, 18% active. AID 602204; further: nearly all actives have a fitted effect of over 75% in size
A number is an active result; i = inactive; ? = inconclusive; nt = no result shown; ! = a repeat was not active. Most compounds without a hit are left out; they make up all but 3.4% or so of the library. The call rests on the fitted dose curve; in most records, active means well fitted curve in the direction sought with a large enough effect; inconclusive means small, poorly fitted or top-dose-only effect, or another doubt; inactive means no such curve, though single readings can be large; an effect the other way counts as inactive or inconclusive.

SMILES	GLS inhibitor	VDR inhibitor	PLK1 PBD inh	PKM2 act	GCN5L2 inh	Mito fusion yeast	VDR inh confirm	VDR FP fluor	VDR bla reporter	VDR cytotox	others
O=c1c(-c2ccc(Cl)cc2)nc2cnc(N3CCNCC3)nc2n1Cc1cccs1	nt	i	nt	nt	?	nt	nt	nt	nt	nt
Cc1nnc(Sc2cc(NCCO)c([N+](=O)[O-])c3nonc23)s1	i	22µM	2.4µM	i	i	i	4.2	?	?	?
CCCOc1ccccc1/C=C1/C(=O)ON=C1C	i	25µM	3µM	nt	i	i	13	?	i	i
CCOC(=O)c1c(NC(=O)C2C3CCC(O3)C2C(=O)O)sc2c1CCC(CC)C2 (stereo not given)	i	i	?	i	i	i	nt	nt	nt	nt
Cc1nnc(Sc2cc(NCCCO)c([N+](=O)[O-])c3nonc23)s1	?	45µM	5.3µM	i	i	i	13	11µM	?	?
CCOc1ccc(C(CC(=O)O)NC(=O)COc2ccccc2)cc1OC (stereo not given)	i	i	i	i	i	i	nt	nt	nt	nt
O=C(O)CN1C(=O)SC(Nc2ccccc2C(=O)O)C1=O (stereo not given)	i	i	i	i	i	i	nt	nt	nt	nt
COc1ccccc1/C=C1\CCCC2=C1Nc1nnnn1C2c1ccccc1OC (stereo not given)	i	?	?	i	i	?	?	?	?	i
O=C(C=Cc1ccccc1)c1cc(Br)ccc1O	i	?	i	nt	nt	nt	nt	nt	nt	nt
O=S(=O)(/N=C(\Sc1ccccc1)c1ccccc1)c1ccc(Cl)cc1	i	79µM	2.4µM	i	i	i	12	?	i	?
Cc1noc(C)c1C(=O)Nc1ccccc1N1CCOCC1	i	i	i	nt	i	i	nt	nt	nt	nt
COc1ccc(CC2=CC(=O)c3ccccc3C2=O)cc1	i	20µM	?	i	i	i	4.2	3.2µM	?	16µM
N#CC1(NC(=O)COC(=O)C2CCN(S(=O)(=O)c3ccc4c(c3)OCCO4)CC2)CCCCC1	i	i	i	nt	nt	nt	nt	nt	nt	nt
CCCC(=O)NCCc1c2n(c3ccc(OC)cc13)CCCc1ccccc1-2	nt	i	nt	nt	i	18µM	nt	nt	nt	nt	USP1-UAF1 confirm=?
CS(=O)(=O)c1ccc(C(=O)OCc2nnc(-c3ccc(Cl)cc3)o2)cc1[N+](=O)[O-]	i	25.1µM	i	i	i	i	5.62	2.24µM	14.6µM	?
COC(=O)Nc1ccc(Cl)c(Cl)c1	nt	i	nt	nt	i	nt	nt	nt	nt	nt
COc1ccc(OC)c(NC(=O)c2nc(S(=O)(=O)Cc3ccccc3)ncc2Cl)c1	?	10µM	?	nt	?	i	12	?	8.2µM	8.2µM
CC(C)(C)OC(=O)N/N=C/c1cccn1-c1ccc([N+](=O)[O-])cc1	i	i	i	i	i	i	nt	nt	nt	nt
O=C(Oc1csc(=S)n1C(=O)c1ccccc1)c1ccccc1	i	?	3µM	i	i	i	?	8.9µM	i	i
O=C(/C=C/c1ccc(Cl)cc1)c1ccc([N+](=O)[O-])o1	i	11µM	?	nt	i	i	1.3	1µM	7.3µM	i
CCOC(=O)C1=C(Cc2ccc(F)cc2)C(=O)c2ccccc2C1=O	i	4.5µM	9.5µM	i	i	i	5.3	?	i	i
COc1cc(/C=C2\C(=O)ON=C2c2ccccc2)cc(Br)c1O	i	25.1µM	?	nt	i	i	3.77	i	?	i
